Compound activity as filed in PubChem.
Shown is part of a subset that was picked to be rich in hits.
PostGolgi yeast – growth inhibition of a yeast mutant, post-Golgi transport screen. post-Golgi transport phenotypic cell assay. inhibition, % at 10 µM. hit rate 0.9% among 98,000;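 further: yeast cells grown in 1536-well plates; yeast grown about 18 h at 30C before absorbance read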
GALR2 ag – activates the human galanin receptor 2; O43603; GALR2-expressing cells, agonist activation read-out; activation, % (no concentration beside the values); hit rate 0.48% among 140,000; AID 803; in the data active means activation above about 5%, passing the limit was not always enough;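 further: 0% = vehicle buffer wells and 100% = reference agonist at full effect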
Target sequence (O43603 whole entry, looked up): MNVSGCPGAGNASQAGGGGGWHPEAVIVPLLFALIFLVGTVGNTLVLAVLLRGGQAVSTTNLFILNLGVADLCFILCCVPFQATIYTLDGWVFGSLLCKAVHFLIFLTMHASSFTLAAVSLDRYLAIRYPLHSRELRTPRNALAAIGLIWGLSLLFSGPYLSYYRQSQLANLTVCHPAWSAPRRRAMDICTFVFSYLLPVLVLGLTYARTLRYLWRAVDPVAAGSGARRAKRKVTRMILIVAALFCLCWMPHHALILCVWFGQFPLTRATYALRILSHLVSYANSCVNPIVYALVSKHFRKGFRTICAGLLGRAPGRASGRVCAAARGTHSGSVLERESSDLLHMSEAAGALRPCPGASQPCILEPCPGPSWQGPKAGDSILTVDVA
PostGolgi ctrl – inhibits growth of the yeast control strain; inhibition, % at 10 µM; AID 738; hit rate 5% among 98,000; efflux-deficient yeast background strain, growth absorbance A615, 16 h
S1P2 ag – S1P2 (human) receptor agonism. O95136. S1P2-expressing cell line, agonist reporter read-out. activation, % at 4.5 µM. hit rate 0.46% among 97,000. AID 729; in the data active means activation above about 16%;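 further: 0% = vehicle low control and 100% = maximal reference agonist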
GALR2 antag – GALR2 (human) receptor antagonism. O43603. GALR2-expressing cells, antagonist mode. inhibition, % at 4 µM. hit rate 0.39% among 140,000; in the data active means inhibition above about 27%;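 further: cells stimulated with galanin 1-16 at roughly its EC80; 0% = agonist challenge control and 100% = basal control without agonist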
S1P2 antag – antagonists of human S1P2 receptor; hit rate 0.21% among 97,000; inhibition, % at 5 µM; AID 736; cell-based S1P2 antagonist assay, inhibition at 5 uM; O95136; in the data active means inhibition above about 45%;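 further: CRE beta-lactamase reporter cells expressing human S1P2 stimulated with S1P; 0% = agonist at EC80 alone and 100% = agonist plus reference antagonist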
Active calls of the source: *; · = not tested or not shown. Unless noted, no stated cut-off is given here; in the data, active means inhibition above about 30%; inactive means the rest.

SMILES	PostGolgi yeast	GALR2 ag	PostGolgi ctrl	S1P2 ag	GALR2 antag	S1P2 antag
Cn1nc(C(=O)N2CCCC2)c2ccccc2c1=O	-3	0	30*	-5	1	-4
O=C(N/N=C/c1ccccc1)c1sccc1OCc1ccc(F)cc1	0	-1	68*	-7	-2	-6
CCN(CC(=O)Nc1ccc([N+](=O)[O-])cc1OC)CC(=O)NC(C)(C)C	·	0	·	·	2	·
CC(C)CNS(=O)(=O)c1cc(C(=O)OCC(=O)c2ccc3c(c2)OCCO3)c(Cl)cc1Cl	·	0	·	·	-2	·
O=C(NCCCNC(=O)c1ccccn1)c1ccccn1	-11	-1	35*	·	8	·
CN(Cc1ccccc1)Cc1nc2c(c(=O)n(C)c(=O)n2C)n1CCCc1ccccc1	4	-1	52*	1	-14	-28
O=C(C1CCCO1)N1CCN(C(=S)Nc2ccccc2F)CC1 (configuration not stated)	·	-1	·	·	-3	·
CCOc1ccc(Cl)cc1S(=O)(=O)N1CCN(c2ccc(C)c(C)c2)CC1	-10	0	13	-4	10	4
c1ccc(CCn2nnnc2C(c2cccnc2)N2CCN(c3ccccc3)CC2)cc1 (configuration not stated)	62*	-3	43*	0	-6	-20
CCN(CC(=O)Nc1c(C(=O)OC)[nH]c2ccc(C)cc12)c1ccc2c(c1)OCO2	-2	-2	53*	-4	1	18
c1ccc(-c2nc(N3CCCCCC3)nc(-n3ccnc3)n2)cc1	62*	1	72*	-4	-2	-36
Cc1cc(=O)oc2cc3c(cc12)OCCO3	5	-1	0	·	10	·
O=C(/C=C/c1ccc([N+](=O)[O-])cc1)N1CCN(c2ccccc2F)CC1	·	0	·	·	4	·
Cc1cccc(NCc2nc3ccccc3n2Cc2ccccc2)c1	54*	-1	66*	-4	9	-4
Cc1ccc(OCCOCCN(C)C)c(Cl)c1	·	-1	·	·	-9	·
O=C(CSc1nnnn1C1CCCC1)NCc1ccccc1	14	-1	-6	-3	-3	15
CCOC(=O)N1CCN(C(=O)Cn2nc(-c3ccc(Cl)cc3)ccc2=O)CC1	-5	-4	-1	-3	-2	14
O=c1c2ccccc2nc(/C=C/c2ccc([N+](=O)[O-])o2)n1CCCO	91*	-1	62*	-7	18	31
Cc1ccc(NC(=O)CN(C)C(=O)COc2c(Cl)cc(Cl)c3ccc(C)nc23)cc1	·	-1	·	·	2	·
Cn1ncc(C#N)c1NC(=O)C1CC(c2c(F)cccc2Cl)=NO1 (configuration not stated)	5	-1	-2	-7	-9	7
CCOC(=O)C1=C(O)/C(=C/c2cc(OC)c(O)c(OC)c2)SC1=Nc1ccc(OC)cc1	·	7.3*	·	·	6	·
O=C(C[n+]1ccc(-c2nnc3n2CCC3)cc1)c1ccc(Cl)c(Cl)c1	·	-1	·	·	3	·
Cc1cc(CN2CCN(CCC#N)CC2)c(O)c(C2(C)CCCCC2)c1	-2	-1	59*	1	-18	-19
COC(=O)c1ccc(N2C(=O)CC(Sc3n[nH]c(C)n3)C2=O)cc1 (configuration not stated)	3	-5	12	-6	6	-10
O=C(NCc1ccco1)c1cc(S(=O)(=O)N2CCOCC2)ccc1Cl	5	-2	35*	-8	5	13
SMILES	PostGolgi yeast	GALR2 ag	PostGolgi ctrl	S1P2 ag	GALR2 antag	S1P2 antag
Cc1ccc(S(=O)(=O)NNC(=O)NC23CC4CC(CC(C4)C2)C3)cc1	·	-1	·	·	-3	·
C/C(=N\NC(=O)C(=O)Nc1cccc(Cl)c1C)c1ccncc1	·	-1	·	·	2	·
O=C(OCCN1C(=O)c2ccccc2C1=O)c1cccc(OC(F)F)c1	2	-4	36*	-1	-1	-15
COc1cccc(-n2ccnc2SCC(=O)Nc2ccccc2)c1	-4	0	18	-5	-1	21
COC(=O)Nc1ccc(S(=O)(=O)N2CCC(Cc3ccccc3)CC2)cc1	3	-1	35*	-5	0	-10
Cc1cccc(C(=O)NC2CC3CCCC(C2)N3C(=O)NC2CCCCC2)c1 (configuration not stated)	0	-2	-2	66*	6	-8
COc1cc(/C=N/Nc2nc(Nc3ccc(C)cc3)nc(-n3nc(C)cc3C)n2)cc(OC)c1OC	-9	6	11	-1	7	47*
O=C(NC(C(=O)c1ccccc1)N1CCOCC1)c1cccs1 (configuration not stated)	5	-2	33*	-1	12	-7
CC(C)C(=O)N(c1cc2sc(=O)oc2c2ccccc12)S(=O)(=O)c1cccs1	10	-1	67*	-4	1	17
NC(N)=N/N=C/c1ccc(OCc2ccccc2)cc1	3	0	8	-7	11	3
N/C(Cc1ccc(Cl)cc1)=N\OC(=O)C1CCCCC1	·	-1	·	·	-5	·
CC1CN(CCCCOc2ccc(C(C)C)cc2)CC(C)O1 (configuration not stated)	97*	-2	53*	-3	2	19
O=C(Nc1ncnc2sc3c(c12)CCCCC3)c1ccccc1	48*	-1	33*	-3	-21	-13
Cc1cc(=O)[nH]c(Nc2c(C)n(C)n(-c3ccccc3)c2=O)n1	-3	-1	-8	-7	13	17
CCC(C)(C)n1nnnc1C(c1ccc2ncccc2c1)N1CCN(c2nc3ccccc3s2)CC1 (configuration not stated)	-2	0	34*	-5	-1	3
Nc1nnc(SCC(=O)c2ccccc2)s1	26	-2	3	-5	0	-11
Cn1c(=O)c(NCCO)c2c3c(cccc31)C(=O)c1ccccc1-2	7	1	6	-4	18	-1
O=C(c1cc(Cl)ccc1Cl)N1CCN(c2ccccn2)CC1	7	-3	-9	-6	-6	-14
O=C1CC(SC(=NCc2ccc3c(c2)OCO3)Nc2ccccc2)C(=O)N1c1ccccc1 (configuration not stated)	4	-1	41*	-6	-2	-2
COC(=O)[C@H]1C[C@@H]1[C@H](NC(=O)c1cc(C)on1)c1ccccc1	·	-2	·	·	13	·
CCCCSc1nnc(-c2cc(Br)ccc2N)c(=O)[nH]1	8	-2	36*	-8	-8	2
COc1ccc(/C=N/NC(=O)c2nc(-c3ccccc3)cc(-c3ccccc3)n2)cc1	8	-4	31*	-17	-7	54*
NC(=O)c1ccsc1NC(=O)c1nc(-c2ccccc2)n(-c2ccccc2)n1	73*	-2	11	·	0	·
COC(=O)c1cnn(-c2cc(Oc3ccccc3)ncn2)c1N	6	-2	-2	-5	0	-8
CCOC(=O)CSc1nc2c(c(=O)n(C)c(=O)n2C)n1CCCc1ccccc1	-9	-1	0	-3	10	-2
